Measured values taken from PubChem BioAssay (Tox21).
Results filed as inconclusive are left out. Entries that show only a call come without a potency. A number with no mark means an inactive call. Activity calls are given as the source filed them. Unless noted, calls follow the shape of the dose curve; as a rule, active = well fitted curve in the direction sought with a large enough effect in the repeat runs; inconclusive = weak or mixed curves; inactive = no such curve, though single readings can be large; an effect the other way counts as inactive or inconclusive.

Legend:
[1] = qHTS assay to identify aromatase inhibitors - cell viability counter screen (AID 743084);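 also: cells stimulated with testosterone during compound exposure; nearly all actives have a fitted effect of over 55% in size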
[2] = qHTS assay to identify small molecule that activate the aryl hydrocarbon receptor (AhR) signaling pathway - cell viability counter screen (AID 743086);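 also: HepG2 liver cells carrying the AhR DRE luciferase reporter; series mostly up to about 70 µM; nearly all actives have a fitted effect of over 45% in size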
Outline: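 HepG2-AhR-luc (HG2L7.5c1) cells, 4000/well, treated 24 h at 37 C with compound; viability measured as CellTiter-Fluor fluorescence after 30 min in the same wells as the luciferase read.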

[3] = molecular target: Peroxisome proliferator-activated receptor gamma (Homo sapiens) (UniProt P37231); assay: qHTS assay to identify small molecule agonists of the peroxisome proliferator-activated receptor gamma (PPARg) signaling pathway (AID 743094; active = well fitted activation curve with a large enough effect in the signal ratio in the repeat runs, not every such curve was filed as active; the % refers to the signal ratio)
Outline: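 Agonist activity was taken from a beta-lactamase reporter (FRET substrate, 1 h at room temperature) in HEK293H cells carrying a PPARg UAS-bla construct. Compounds in DMSO were incubated 17 h at 37C after a 5 h cell pre-incubation.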

[4] = molecular target: Peroxisome proliferator-activated receptor gamma (Homo sapiens) (UniProt P37231); assay: qHTS assay to identify small molecule antagonists of the peroxisome proliferator-activated receptor gamma (PPARg) signaling pathway (AID 743191; calls by dose curve; also: series mostly up to about 63 µM; nearly all actives have a fitted effect of over 30% in size)
Outline: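 GeneBLAzer PPARg UAS-bla HEK293H cells, 5 h post-plating, exposed to compounds 17 h at 37C. LiveBLAzer B/G FRET substrate added for 1 h at room temperature; beta-lactamase reporter read by fluorescence intensity.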

[5] = qHTS assay to identify small molecule antagonists of the peroxisome proliferator-activated receptor gamma (PPARg) signaling pathway - cell viability counter screen (AID 743194); also: nearly all actives have a fitted effect of over 55% in size
Outline: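 Cytotoxicity counter screen in PPARg-bla HEK293H cells, same wells as reporter assay. Compounds plus 50 nM rosiglitazone (final) for 17 h at 37 C, then viability read by CellTiter-Glo luminescence.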

[6] = qHTS assay for small molecule agonists of the antioxidant response element (ARE) signaling pathway (AID 743202; active = well fitted activation curve with a large enough effect in the signal ratio in the repeat runs, not every such curve was filed as active; the % refers to the signal ratio)
Outline: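 HepG2 ARE-bla reporter line, 2,000 cells/well; 5 h preincubation 37 C/5% CO2; compound (DMSO) 16 h 37 C; B/G FRET substrate 2 h RT; fluorescence intensity.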

[7] = qHTS assay for small molecule agonists of the antioxidant response element (ARE) signaling pathway - cell viability counter screen (AID 743203; calls by dose curve; also: nearly all actives have a fitted effect of over 55% in size)
Outline: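 Viability counter screen: CellTiter-Glo luminescence, read after 30 min at room temperature, in ARE-bla HepG2 wells. Compound exposure lasted 16 h at 37C/5% CO2, following a 5 h pre-incubation of the cells after plating.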

[8] = qHTS assay for small molecule activators of the heat shock response signaling pathway - cell viability counter screen (AID 743209); also: nearly all actives have a fitted effect of over 50% in size
Outline: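 Cytotoxicity counter screen run in the same wells as the heat-shock bla reporter assay: HeLa HSE-bla cells, 5 h compound exposure at 37 C, viability read by CellTiter-Glo luminescence.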

[9] = qHTS assay for small molecule activators of the heat shock response signaling pathway (AID 743210; active = well fitted activation curve with a large enough effect in the signal ratio in the repeat runs, with a control signal flat, not every such curve was filed as active; the % refers to the signal ratio;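 also: HeLa cells with beta-lactamase reporter driven by heat shock elements; series mostly up to about 63 µM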)
Outline: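 Beta-lactamase reporter read-out: FRET substrate fluorescence after 2.5 h at RT, following 5 h compound treatment at 37 C of HeLa cells carrying HSE-driven bla reporter; quantitative HTS format.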

[10] = qHTS assay to identify small molecule agonists of the peroxisome proliferator-activated receptor delta (PPARd) signaling pathway - cell viability counter screen (AID 743211); also: nearly all actives have a fitted effect of over 55% in size
Outline: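 PPARd-bla HEK293H cells (3000/well) were pre-incubated 5 h at 37 C, then exposed to compound for 17 h at 37 C. After 2 h with LiveBLAzer substrate, CellTiter-Glo was added to the same wells; luminescence read after 30 min at room temperature.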

[11] = qHTS assay to identify small molecule antagonists of the peroxisome proliferator-activated receptor delta (PPARd) signaling pathway - cell viability counter screen (AID 743213); also: nearly all actives have a fitted effect of over 50% in size
Outline: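 HEK293H PPARd UAS-bla cells, 5 h pre-incubation, compound + L165041 300 nM final, 17 h 37 C; B/G FRET substrate 2 h RT; then CellTiter-Glo 30 min RT, luminescence.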

[12] = qHTS assay to identify small molecule agonists of the farnesoid-X-receptor (FXR) signaling pathway - cell viability counter screen (AID 743218); also: nearly all actives have a fitted effect of over 45% in size
Outline: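 Viability counter screen in the same wells: CellTiter-Glo luminescence, 30 min room-temperature incubation, measured after the beta-lactamase read. Cells were GeneBLAzer FXR-UAS-bla HEK 293T, compound-treated 16 h at 37C.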

[13] = molecular target: Bile acid receptor (Homo sapiens) (UniProt Q96RI1); assay: qHTS assay to identify small molecule agonists of the farnesoid-X-receptor (FXR) signaling pathway (AID 743220; active = well fitted activation curve with a large enough effect in the signal ratio in the repeat runs, not every such curve was filed as active; the % refers to the signal ratio)
Outline: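 FXR-UAS-bla HEK 293T cells carrying a UAS-driven beta-lactamase reporter were plated for 5 h at 37C/5% CO2, then exposed to DMSO-dissolved Tox21 10K compounds for 16 h at 37C. A LiveBLAzer B/G FRET substrate was loaded for 2 h at room temperature before fluorescence reading.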

[14] = qHTS assay to identify small molecule antagonists of the farnesoid-X-receptor (FXR) signaling pathway - cell viability counter screen (AID 743221; active = well fitted cell-killing curve with a large enough effect in the repeat runs, not every such curve was filed as active; also: nearly all actives have a fitted effect of over 50% in size)
Outline: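 GeneBLAzer FXR-UAS-bla HEK 293T cells, compound plus chenodeoxycholic acid (50 uM final), 16 h at 37 C. CellTiter-Glo added to the same wells after the beta-lactamase read; luminescence read after 30 min at room temperature as viability.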

[15] = molecular target: Aryl hydrocarbon receptor (Homo sapiens) (UniProt P35869); assay: qHTS assay to identify small molecule that activate the aryl hydrocarbon receptor (AhR) signaling pathway (AID 743085); also: nearly all actives have a fitted effect of over 15% in size; also: potency is read from the fitted curve at half-maximal effect;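 as to activation: HG2L7.5c1 human HepG2 liver cells with stably integrated DRE-driven firefly reporter; series mostly up to about 70 µM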
Outline: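 HepG2 cells stably carrying a 20-DRE firefly luciferase reporter (HG2L7.5c1) treated with compound for 24 hr at 37C. Luciferase read by ONE-Glo luminescence, with CellTiter-Fluor viability read first.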

[16] = molecular target: Peroxisome proliferator-activated receptor delta (Homo sapiens) (UniProt Q03181); assay: qHTS assay to identify small molecule agonists of the peroxisome proliferator-activated receptor delta (PPARd) signaling pathway (AID 743212; calls by dose curve)
Outline: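 Read-out: beta-lactamase FRET fluorescence after 2 h room-temperature incubation with LiveBLAzer B/G substrate. Cells were HEK293H carrying a UAS-bla reporter for PPARd, treated at 37 C with DMSO-dissolved compounds.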

[17] = molecular target: Peroxisome proliferator-activated receptor delta (Homo sapiens) (UniProt Q03181); assay: qHTS assay to identify small molecule antagonists of the peroxisome proliferator-activated receptor delta (PPARd) signaling pathway (AID 743215; active = well fitted inhibition curve with a large enough effect in the signal ratio in the repeat runs, not every such curve was filed as active; the % refers to the signal ratio;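 also: cells stimulated with agonist L165041 at 300 nM final during compound exposure; series mostly up to about 62 µM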)
Outline: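 Agonist L165041 (300 nM final) added with compound to PPARd-bla HEK293H UAS-bla reporter cells; 17 h incubation at 37 C. Read-out: LiveBLAzer FRET substrate, 2 h at room temperature, fluorescence intensity.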

[18] = molecular target: Bile acid receptor (Homo sapiens) (UniProt Q96RI1); assay: qHTS assay to identify small molecule antagonists of the farnesoid-X-receptor (FXR) signaling pathway (AID 743217; active = well fitted inhibition curve with a large enough effect in the signal ratio in the repeat runs, not every such curve was filed as active; the % refers to the signal ratio)
Outline: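 Antagonist mode: chenodeoxycholic acid at 50 uM final stimulates a UAS-driven beta-lactamase reporter in HEK 293T FXR-bla cells during 16 h, 37C compound exposure. Read-out is FRET substrate fluorescence after 2 h at room temperature.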

[19] = molecular target: Vitamin D3 receptor (Homo sapiens) (UniProt P11473); assay: qHTS assay to identify small molecule agonists of the vitamin D receptor (VDR) signaling pathway (AID 743222; calls by dose curve)
Outline: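 Agonist mode, beta-lactamase reporter: fluorescence from LiveBLAzer B/G FRET substrate (2 h, room temperature) read after 16 h compound treatment at 37 C of VDR-bla cells, which were pre-incubated 4 h after seeding.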

[20] = molecular target: Vitamin D3 receptor (Homo sapiens) (UniProt P11473); assay: qHTS assay to identify small molecule antagonists of the vitamin D receptor (VDR) signaling pathway (AID 743223; active = well fitted inhibition curve with a large enough effect in the signal ratio in the repeat runs, not every such curve was filed as active; the % refers to the signal ratio)
Outline: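 VDR-bla cells were treated with compound plus 3 nM final 1alpha,25-dihydroxyvitamin D3 for 16 h at 37C. Beta-lactamase reporter read by B/G FRET substrate fluorescence after 2 h at room temperature. qHTS format.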

Chain of Aryl hydrocarbon receptor (Homo sapiens) (P35869 whole entry, looked up): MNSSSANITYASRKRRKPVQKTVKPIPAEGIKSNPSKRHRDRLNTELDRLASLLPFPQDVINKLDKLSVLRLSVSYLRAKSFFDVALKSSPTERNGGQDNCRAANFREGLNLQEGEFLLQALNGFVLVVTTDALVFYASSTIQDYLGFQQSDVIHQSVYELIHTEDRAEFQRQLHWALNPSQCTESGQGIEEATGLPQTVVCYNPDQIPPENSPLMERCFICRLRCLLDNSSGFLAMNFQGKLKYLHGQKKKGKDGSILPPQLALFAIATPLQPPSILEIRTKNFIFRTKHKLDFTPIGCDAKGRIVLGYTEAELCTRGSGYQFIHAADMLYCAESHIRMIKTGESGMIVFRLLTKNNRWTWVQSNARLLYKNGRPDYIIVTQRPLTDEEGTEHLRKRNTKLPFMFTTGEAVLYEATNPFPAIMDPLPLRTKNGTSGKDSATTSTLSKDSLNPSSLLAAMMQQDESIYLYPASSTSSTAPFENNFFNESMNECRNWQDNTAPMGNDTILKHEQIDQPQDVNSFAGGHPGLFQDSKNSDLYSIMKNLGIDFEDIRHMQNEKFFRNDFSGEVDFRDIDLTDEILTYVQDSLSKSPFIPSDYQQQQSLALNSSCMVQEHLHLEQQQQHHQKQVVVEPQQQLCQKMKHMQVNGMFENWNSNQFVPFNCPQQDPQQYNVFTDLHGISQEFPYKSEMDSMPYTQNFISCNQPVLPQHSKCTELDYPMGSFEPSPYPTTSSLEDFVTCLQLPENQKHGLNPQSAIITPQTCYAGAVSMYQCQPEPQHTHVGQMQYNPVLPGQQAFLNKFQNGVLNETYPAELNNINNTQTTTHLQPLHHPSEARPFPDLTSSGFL
Chain of Bile acid receptor (Homo sapiens) (Q96RI1 whole entry, looked up): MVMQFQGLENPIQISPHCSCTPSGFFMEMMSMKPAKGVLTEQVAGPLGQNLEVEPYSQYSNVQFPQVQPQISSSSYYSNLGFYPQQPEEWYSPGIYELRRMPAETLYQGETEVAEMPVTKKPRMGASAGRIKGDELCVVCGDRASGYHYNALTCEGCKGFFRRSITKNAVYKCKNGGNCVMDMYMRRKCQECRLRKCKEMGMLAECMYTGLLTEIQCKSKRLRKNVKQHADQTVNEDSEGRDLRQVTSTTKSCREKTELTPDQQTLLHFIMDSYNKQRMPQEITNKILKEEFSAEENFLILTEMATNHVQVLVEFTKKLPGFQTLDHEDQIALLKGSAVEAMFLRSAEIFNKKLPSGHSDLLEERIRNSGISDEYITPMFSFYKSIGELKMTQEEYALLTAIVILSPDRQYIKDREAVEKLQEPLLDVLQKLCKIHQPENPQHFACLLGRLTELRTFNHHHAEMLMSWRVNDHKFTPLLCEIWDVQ
Chain of Peroxisome proliferator-activated receptor delta (Homo sapiens) (Q03181 whole entry, looked up): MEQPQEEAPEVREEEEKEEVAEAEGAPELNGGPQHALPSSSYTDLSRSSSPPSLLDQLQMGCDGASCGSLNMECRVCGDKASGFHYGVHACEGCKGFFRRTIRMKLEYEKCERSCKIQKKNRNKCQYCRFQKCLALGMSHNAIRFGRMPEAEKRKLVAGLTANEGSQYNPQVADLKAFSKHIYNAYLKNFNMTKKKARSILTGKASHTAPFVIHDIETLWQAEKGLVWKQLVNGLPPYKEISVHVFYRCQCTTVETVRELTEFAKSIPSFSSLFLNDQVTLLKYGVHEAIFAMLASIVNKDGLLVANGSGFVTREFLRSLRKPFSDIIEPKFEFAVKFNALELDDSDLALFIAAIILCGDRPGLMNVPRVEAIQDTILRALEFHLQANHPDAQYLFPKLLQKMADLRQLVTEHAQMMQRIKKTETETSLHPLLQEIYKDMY
Chain of Peroxisome proliferator-activated receptor gamma (Homo sapiens) (P37231 whole entry, looked up): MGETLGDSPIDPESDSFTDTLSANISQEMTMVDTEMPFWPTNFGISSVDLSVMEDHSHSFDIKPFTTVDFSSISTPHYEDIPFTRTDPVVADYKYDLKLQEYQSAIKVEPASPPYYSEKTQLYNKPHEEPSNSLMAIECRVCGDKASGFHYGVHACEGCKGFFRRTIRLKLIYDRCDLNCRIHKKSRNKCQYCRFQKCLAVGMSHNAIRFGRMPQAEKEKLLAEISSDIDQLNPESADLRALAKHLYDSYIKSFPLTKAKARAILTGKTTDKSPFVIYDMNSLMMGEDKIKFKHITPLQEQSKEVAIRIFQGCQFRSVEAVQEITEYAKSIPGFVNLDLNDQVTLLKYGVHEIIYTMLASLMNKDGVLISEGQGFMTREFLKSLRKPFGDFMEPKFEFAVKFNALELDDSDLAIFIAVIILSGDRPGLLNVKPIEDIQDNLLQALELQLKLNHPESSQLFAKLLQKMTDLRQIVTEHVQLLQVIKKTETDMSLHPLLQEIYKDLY
Chain of Vitamin D3 receptor (Homo sapiens) (P11473 whole entry, looked up): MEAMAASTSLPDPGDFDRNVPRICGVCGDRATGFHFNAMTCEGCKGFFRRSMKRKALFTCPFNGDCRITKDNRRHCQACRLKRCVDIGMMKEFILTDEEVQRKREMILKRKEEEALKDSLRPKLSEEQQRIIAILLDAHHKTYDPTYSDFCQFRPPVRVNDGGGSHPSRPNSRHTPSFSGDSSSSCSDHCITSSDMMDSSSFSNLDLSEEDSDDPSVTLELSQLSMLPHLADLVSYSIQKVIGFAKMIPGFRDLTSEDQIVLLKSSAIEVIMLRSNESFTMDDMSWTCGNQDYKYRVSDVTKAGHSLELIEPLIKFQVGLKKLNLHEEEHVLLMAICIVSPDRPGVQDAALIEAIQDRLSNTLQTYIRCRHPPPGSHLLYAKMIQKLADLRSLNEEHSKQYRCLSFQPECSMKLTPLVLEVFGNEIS

| SMILES | Potency [1] | Potency [2] | outcome [3] | Potency [4] | outcome [5] | Potency [6] | outcome [7] | outcome [8] | outcome [9] | outcome [10] | outcome [11] | Potency [12] | outcome [13] | outcome [14] | Potency [15] | outcome [16] | outcome [17] | outcome [18] | outcome [19] | outcome [20] |
| --- | --- | --- | --- | --- | --- | --- | --- | --- | --- | --- | --- | --- | --- | --- | --- | --- | --- | --- | --- | --- |
| C[C@H](CCC(=O)O)[C@H]1CC[C@H]2[C@@H]3[C@H](O)C[C@@H]4C[C@H](O)CC[C@]4(C)[C@H]3C[C@H](O)[C@]12C | inactive | inactive | inactive | inactive | inactive | inactive | inactive | inactive | inactive | inactive | inactive | inactive | inactive | inactive | – | – | – | – | – | – |
| COc1cc2c(Nc3ccc(Br)cc3F)ncnc2cc1OCC1CCN(C)CC1 | inactive | – | – | inactive | inactive | inactive | inactive | inactive | inactive | inactive | inactive | inactive | inactive | inactive | inactive | inactive | inactive | inactive | – | – |
| CN(C)CCOCCN(C)CCO | inactive | inactive | inactive | inactive | inactive | inactive | inactive | inactive | inactive | inactive | inactive | – | – | inactive | – | inactive | inactive | – | inactive | inactive |
| CCC(CO)CO | inactive | – | inactive | inactive | – | inactive | – | inactive | inactive | inactive | inactive | inactive | – | inactive | inactive | inactive | inactive | – | inactive | – |
| CC(C)(c1ccc(Oc2ccc3c(c2)C(=O)OC3=O)cc1)c1ccc(Oc2ccc3c(c2)C(=O)OC3=O)cc1 | inactive | inactive | – | – | inactive | inactive | inactive | inactive | inactive | inactive | – | inactive | – | inactive | inactive | – | – | – | inactive | – |
| C[C@H](CCC(=O)NCC(=O)O)[C@H]1CC[C@H]2[C@@H]3[C@H](O)C[C@@H]4C[C@H](O)CC[C@]4(C)[C@H]3C[C@H](O)[C@]12C | inactive | inactive | inactive | inactive | inactive | – | inactive | inactive | inactive | inactive | inactive | inactive | inactive | inactive | – | – | – | – | inactive | inactive |
| Cc1ccccc1C(=O)N1CC/C(=N\OS(=O)(=O)O)c2ccc(Cl)cc21 | inactive | inactive | inactive | inactive | inactive | inactive | inactive | inactive | – | – | inactive | inactive | – | inactive | – | inactive | – | – | inactive | – |
| CCNC(=O)/C=C/c1cccc(Br)c1 | inactive | inactive | inactive | inactive | inactive | inactive | – | inactive | inactive | inactive | inactive | inactive | – | inactive | – | – | inactive | – | inactive | inactive |
| O=S1(=O)CCCC1 | inactive | inactive | inactive | inactive | inactive | inactive | – | – | inactive | inactive | – | inactive | inactive | inactive | – | – | – | inactive | inactive | inactive |
| Cc1ccc2c(c1)c1c3n2CCNC3CCC1 (stereo unspecified) | inactive | – | – | – | – | inactive | inactive | inactive | – | – | – | inactive | inactive | inactive | 10.6 µM (active) | – | – | inactive | – | inactive |
| CCC(C)(C)C1CCC(=O)CC1 | inactive | inactive | – | – | inactive | inactive | inactive | inactive | inactive | – | inactive | inactive | – | inactive | inactive | inactive | inactive | – | inactive | inactive |
| Cc1ncc([N+](=O)[O-])n1CC(O)CCl (stereo unspecified) | inactive | inactive | – | – | inactive | inactive | inactive | – | inactive | inactive | – | inactive | inactive | inactive | inactive | – | – | inactive | inactive | inactive |
| CC(C)CCCC(C)CC=O (stereo unspecified) | inactive | inactive | inactive | – | inactive | inactive | – | inactive | inactive | inactive | inactive | inactive | – | inactive | – | inactive | – | – | – | – |
| C=C(C)C(=O)OC | inactive | inactive | inactive | – | inactive | inactive | inactive | inactive | inactive | – | – | inactive | inactive | inactive | – | inactive | inactive | – | – | – |
| N#CCCOCCOCCC#N | inactive | inactive | inactive | – | inactive | inactive | inactive | inactive | inactive | inactive | inactive | inactive | inactive | inactive | – | – | inactive | inactive | inactive | inactive |
| CCCCC(C)C(=O)O (stereo unspecified) | inactive | inactive | inactive | – | inactive | inactive | inactive | inactive | inactive | – | inactive | inactive | – | inactive | – | inactive | inactive | – | inactive | inactive |
| C=C(C)[C@@H]1CC[C@@H](C)C[C@@H]1O | inactive | inactive | inactive | – | inactive | inactive | inactive | inactive | inactive | inactive | inactive | inactive | – | inactive | – | – | – | – | – | – |
| COC(OC)C(C)c1ccccc1 (stereo unspecified) | inactive | inactive | inactive | inactive | inactive | – | inactive | inactive | – | inactive | inactive | inactive | – | inactive | – | – | – | – | – | inactive |
| O=C(COCCOCCOCC(=O)Nc1c(I)cc(I)c(C(=O)O)c1I)Nc1c(I)cc(I)c(C(=O)O)c1I | inactive | inactive | – | inactive | inactive | inactive | inactive | inactive | – | inactive | – | inactive | – | inactive | – | inactive | inactive | – | – | – |
